CCT modulator: cytosolic chaperonin activity modulation. hit rate 0.3% among 360,000. AID 651819. purified chaperonin ATPase assay, HTRF ADP detection, 30 min. activity change, % (concentration not given with the values), hits read low; in the data active = activity change below about -30%; note: % is set by controls: 0 for no effect and ±100 for the full control effect
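TRiC at 40 or 20 nM final (batch-dependent) in 30 mM Tris pH 7.4, 100 mM KCl, 5 mM MgCl2, 1 mM DTT, with compound at single 76 uM and 10 uM ATP, 30 min at 37 deg C. ADP detected by HTRF Transcreener, 665/615 ratio.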
Akt phos inh: Akt phosphorylation inhibition; activity change, % for hits at 50 µM; hit rate 0.32% among 360,000; Neuro2A IGF-stimulated pAkt S473 HTRF, 20 min; active compounds read low; in the data active = activity change below about -80%; inconclusive = mostly about -51% to -80%; note: % is set by controls: 0 for no effect and ±100 for the full control effect
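Single-point screen (50 µM final compound) in Neuro2A cells stimulated 20 min with 6 nM IGF at 37 deg C. After lysis, Ser473-phosphorylated Akt read by HTRF (ex 330 nm, em 615/665 nm) as the 665/615 ratio.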
Glioma ERSR ind: induces the endoplasmic reticulum stress response in human glioma cells; U87-MG GRP78 promoter luciferase reporter, 16 h; Potency, µM, for inactives: at the highest dose activation, usual class: activators; hit rate 0.02% among 420,000; note: potency is the fitted concentration of half-maximal effect; series mostly up to about 76 µM; % of control where 0% means no effect; nearly all actives have a fitted effect of over 35% in size
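Stably transfected U87-MG glioma cells carrying a GRP78-based luciferase sensor; 16 h compound incubation. Luminescence end-point read 10 min after Bright-Glo addition at room temperature.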
GLS inhibitor: glutaminase GLS (human) inhibition; hit rate 0.21% among 410,000; Potency, µM (highest dose often 45.5 µM), for the others: top-dose activity change, negative = inhibition, actives largely listed as inhibitors; O94925; AID 624170; GLS enzymatic activity, qHTS titration; note: potency is the fitted concentration of half-maximal effect; % is set by controls: 0 for no effect and ±100 for the full control effect
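Assay buffer: 45 mM KH2PO4 pH 8.2, 0.02% Tween-20. hKGA acts on L-glutamine (1 mM solution added); product glutamate is reported by an oxidase/peroxidase Amplex Red coupling, with fluorescence taken at baseline and 30 min.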
MmCpn inh: blocks the Methanococcus maripaludis chaperonin Mm-Cpn. Potency, µM (doses to about 76.9 µM), for the others: at the highest dose activity, negative = inhibition, hits mostly inhibitors. hit rate 0.031% among 330,000. AID 504842. purified Mm-Cpn ATPase, ADP Transcreener TR-FRET; note: potency is the fitted concentration of half-maximal effect; % is set by controls: 0 for no effect and ±100 for the full control effect; nearly all actives have a fitted effect of over 80% in size
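ATPase turnover read by TR-FRET ADP competition (Eu cryptate antibody/ADP-d2, 665/590 nm): 10uM ATP final, 25nM Mm-CPN final, 30 min 37degC after 10-min compound preincubation, pH 7.4 Tris/KCl/MgCl2/DTT buffer.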
IDH1 R132H inh: human IDH1 R132H inhibition. Potency, µM (top dose mostly 76.6 µM), inactives show at the highest dose activity change, negative = inhibition, actives largely listed as inhibitors. O75874. IDH1-R132H enzyme, NADPH consumption, diaphorase/resazurin fluorescence. hit rate 0.093% among 390,000; note: potency is the fitted concentration of half-maximal effect; % is set by controls: 0 for no effect and ±100 for the full control effect; nearly all actives have a fitted effect of over 65% in size
Target sequence (O75874 whole entry R132H, stated change not applied): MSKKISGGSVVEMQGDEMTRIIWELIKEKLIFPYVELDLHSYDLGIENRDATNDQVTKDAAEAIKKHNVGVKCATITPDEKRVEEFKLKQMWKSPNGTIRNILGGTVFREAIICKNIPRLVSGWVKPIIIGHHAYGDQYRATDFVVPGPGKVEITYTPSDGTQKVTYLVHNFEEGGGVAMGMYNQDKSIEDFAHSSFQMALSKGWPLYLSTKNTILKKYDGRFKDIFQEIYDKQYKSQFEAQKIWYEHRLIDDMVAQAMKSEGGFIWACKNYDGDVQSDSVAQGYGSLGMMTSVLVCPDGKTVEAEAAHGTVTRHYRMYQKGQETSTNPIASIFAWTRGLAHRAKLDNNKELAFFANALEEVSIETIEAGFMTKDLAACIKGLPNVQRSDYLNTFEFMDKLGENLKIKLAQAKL
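IDH1-R132H (0.5 ug/mL dispensed) in pH 7.5 Tris buffer was preincubated 30 min with compound, then given a substrate mix of 0.016 mM NADPH and 2 mM alpha-KG for 80 min at room temperature; remaining NADPH was read by diaphorase/resazurin fluorescence.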
Starred values were filed as active, the others as inactive; i = inactive; ? = inconclusive; . = no result shown; [ ] = another dose, or the depositor's remark. Rows were chosen to be rich in hits. Some 0.85% of all compounds tested hit in one or more screens of this group. Unless noted, calls come from the whole dose curve; as a rule, active = well fitted curve in the direction sought with a large enough effect; inconclusive = small, poorly fitted or top-dose-only effect, or another doubt; inactive = no such curve, though single readings can be large; an effect the other way counts as inactive or inconclusive.

SMILES | CCT modulator | Akt phos inh | Glioma ERSR ind | GLS inhibitor | MmCpn inh | IDH1 R132H inh
O=C(c1ccc(=O)oc1)N1CCOCC1 | -1.2 | i | -4.1% | 11.2µM* | -1.2% | -4.5%
CN(Cc1ccccc1)C(=O)C1CCN(S(=O)(=O)c2cccc3nonc23)CC1 | 0.9 | i | 0.9% | 10µM* | -17.3% | -1.5%
COc1cccc(-n2nc3c(-n4ncc(C#N)c4N)nnc(C)c3c2C)c1 | -2.9 | -123.1%* | -1.6% | -6.0% | 1.3% | -0.3%
Cc1ccc2[nH]c3ccccc3c(=O)c2c1 | -2.1 | i | 2.1% | -15.8% | -0.4% | 10.4%
C=C(C)C(=O)Nc1cccc(C2=NOC3(C2)C[C@H](C(N)=O)N(C(=O)c2ccccc2C(=O)c2ccccc2)C3)c1 (some centres not stated) | -1.8 | i | -4.0% | 14.1µM* | -2.2% | 5.0%
CCn1cc([N+](=O)[O-])c(C(=O)Nc2cc(C)on2)n1 | -4.1 | -112.8%* | -6.5% | -10.2% | . | 3.8%
COc1ccc(-c2cccc(C(=O)Nc3ccc(C)cc3)c2)cc1 | -1.0 | i | -5.2% | 1.4% | 1.8% | 1.2%
Cc1nccn1CC(O)Cn1c2ccccc2c2ccccc21 (configuration not stated) | 1.0 | -100.8%* | -6.2% | -2.5% | 0.6% | 1.4%
C/C=C(\C)C(=O)OC1CC(C)(C)C[C@H]2C3=CC[C@@H]4[C@@]5(C)CCC(O[C@@H]6O[C@@H](C(=O)O)[C@@H](O)C(O[C@@H]7OC[C@H](O)[C@@H](O)[C@@H]7O[C@@H]7OC(CO)C(O)[C@@H](O)[C@@H]7O)C6O[C@@H]6OC(CO)C(O)C(O)C6O)[C@@](C)(CO)[C@@H]5CC[C@]4(C)[C@]3(C)CC(O)[C@@]12CO (some centres not stated) | -0.9 | i | -5.5% | 12.6µM* | -3.6% | -2.2%
CCCCNc1c(-c2cccc(-c3ccc(OC)cc3)c2)nc2cc(C)ccn12 | -1.8 | i | -6.6% | 29.7% | -1.6% | -4.5%
CCOc1ccc2[nH]c(=O)c(CN(C(=O)N3CCOCC3)C3CC3)cc2c1 | . | . | . | . | 1.0% | .
COC(=O)COc1cc(OCC(=O)OC)c2c(-c3ccccc3)cc(=O)oc2c1 | 0.4 | i | 4.9% | -0.8% | -0.5% | -0.4%
COc1ccccc1-c1ccnc(-n2ncc(C(=O)N3CCCCC3c3cccnc3)c2C)n1 (configuration not stated) | . | . | 2.2% | . | . | .
Cc1ccc2nc(CNC(=O)c3cc(NC(=O)c4ccccc4)cc4ncn(C5CCCC5)c34)cn2c1 | . | . | 2.2% | . | . | .
CCOc1ccc(S(=O)(=O)Nc2ccc(O)c(Sc3ncn[nH]3)c2)cc1 | -38.4* | i | -1.0% | 66.9% | 1.7% | 3.1%
Cc1[nH]c2ccccc2c1CCO | -30.8* | i | -1.1% | 17.8% | 1.0% | 8.6%
COc1ccc(OC)c(-n2c3c(cc(-c4nc(-c5ccc(Cl)cc5)cs4)c2=O)C(=O)CC(C)(C)C3)c1 | . | . | -4.5% | 1.6% | . | 1.26µM*
CCOc1ccc(CNC(=O)CCn2c(=O)oc3ccccc32)cc1OC | -0.7 | -104.6%* | 0.2% | 0.4% | -0.9% | 1.0%
Oc1ccc(Nc2nc(-c3ccccc3)nc3ccccc23)cc1 | -0.6 | i | -4.9% | 7.94µM* | 3.4% | -0.1%
COc1ccc2nc(N3C(=O)C(O)=C(C(=O)c4ccco4)C3c3ccc(C)o3)sc2c1 (configuration not stated) | 0.3 | i | 0.5% | 10µM* | ? | 11.3%
Cc1c(C#N)c2ncn(Cc3ccccn3)c(=O)c2n1-c1ccccc1 | -79.6* | i | -2.1% | -20.0% | 0.3% | -1.8%
CCn1c(O)c(/C=C2\C=Nc3ccccc32)sc1=Nc1ccccc1 | -1.1 | -89.0%* | 5.8% | 3.1% | -4.4% | -4.1%
COc1cccc(NC(=O)c2oc3ccc(S(=O)(=O)N4CCCCCC4)cc3c2C)c1 | . | . | -2.4% | -4.7% | . | 2.1%
CO/N=C1\C[C@]2(C[C@@H]3C[C@H](C/C=C(/C)C[C@@H](C)/C=C\C=C4\CO[C@@H]5[C@@H](O)C(C)=C[C@@H](C(=O)O3)[C@]45O)O2)O[C@@H](/C(C)=C/C(C)C)[C@H]1C | . | . | -11.2% | -1.4% | . | .
COc1ccc([C@H]2CN(CCc3ccccc3)C(=O)[C@@H]2CC(=O)Nc2ccccc2)cc1 | -42.6* | i | 0.4% | 1.6% | . | 4.4%
SMILES | CCT modulator | Akt phos inh | Glioma ERSR ind | GLS inhibitor | MmCpn inh | IDH1 R132H inh
O=[N+]([O-])c1ccc(/C=N\N2CCN(Cc3ccccc3Cl)CC2)cc1 | -1.1 | i | 1.3% | -0.8% | . | -14.2%
CCN(C(=O)CCS(=O)(=O)c1ccc(Br)cc1)c1ccc2c(c1)OCO2 | -3.6 | -108.5%* | 3.8% | -0.8% | 0.3% | 2.8%
COCCNC(=O)C(c1ccc(C)o1)N(C(=O)c1snc(C(N)=O)c1N)c1ccc(C)cc1 (configuration not stated) | -1.1 | i | -2.6% | 16.6% | -1.0% | -9.0%
Cc1c(C(=O)NCC(C)C)sc2ncnc(NCC3CCCO3)c12 (configuration not stated) | . | . | -1.3% | . | . | .
COc1ccc(/C(O)=C2/C(=O)C(=O)N(Cc3cccnc3)C2c2ccco2)cc1OC (configuration not stated) | -0.1 | i | -2.0% | -7.9% | 0.1% | 0.0%
Cc1ccsc1CN1CCc2nnc(CCNC(=O)c3ccc(F)cc3)n2CC1 | . | . | -7.2% | . | . | .
CC(C)C1=CC2=CCC3C(C)(C(=O)O)CCCC3(C)C2CC1 (configuration not stated) (tested in a mixture with another compound) | . | . | . | . | -3.3% | .
Cc1cnc(C)c(-c2cccc3c2OC(CNC(=O)/C=C/c2ccc(F)c(F)c2)C3)n1 (configuration not stated) | . | . | -4.7% | . | . | .
CCN(CC)C(=O)CC(c1cc(OC)c(OC)c(OC)c1)c1c(OC)cc(OC)c2c(-c3ccccc3)cc(=O)oc12 (configuration not stated) | -1.0 | i | -2.2% | 11.2µM* | 0.2% | -21.6%
CN(C)S(=O)(=O)c1ccc(C(=O)OCc2nnc(-c3ccccc3)o2)cc1 | 2.1 | i | 1.8% | -4.1% | 0.4% | 13.1%
Cc1noc(NS(=O)(=O)c2ccc(NC(=O)C(Cl)(Cl)Cl)cc2)c1C | -0.5 | i | -1.6% | 5.5% | 0.3% | -0.4%
COc1cccc(CNC(=O)c2cnn(-c3ncc4c(n3)-c3ccccc3CCC4)c2C)c1OC | . | . | 0.2% | . | . | .
CCc1c(C(=O)Nc2ccccc2)c(C)[nH]c(=S)c1C#N | -0.1 | i | -3.9% | 11.2µM* | -10.5% | 7.3%
CN(C)CCN1C(=O)C(O)=C(C(=O)c2cc3ccccc3o2)C1c1ccccn1 (configuration not stated) | . | . | . | . | -2.7% | .
O=C(CSc1nnc(CNC(=O)c2c(F)cccc2Cl)o1)NCc1ccc2c(c1)OCO2 | -3.0 | -107.4%* | -5.6% | 6.4% | . | -7.7%
Brc1ccc(Nc2nc(-c3cccnc3)cs2)cc1 | 1.3 | i | 9.0% | ? | 1.2% | 5.2%
CN(C)Cc1c(C(=O)N/N=C/c2cccc(OCc3c(F)cccc3Cl)c2)nnn1-c1nonc1N | -2.4 | i | -0.8% | -9.1% | 0.6% | -2.4%
Cc1ccccc1C(=O)NNC(=S)Nc1cccc(C(F)(F)F)c1 | -2.2 | i | -2.7% | 17.8µM* | -1.0% | 8.4%
Cc1cc(C)cc(OCCn2ccnc2)c1 | -73.3* | i | -1.2% | -6.5% | -0.6% | -5.5%
COc1ccc2nc(N3C(=O)C(O)=C(C(=O)c4ccco4)C3c3ccccc3OC)sc2c1 (configuration not stated) | -1.2 | . | -3.6% | ? | -3.7% | 18.5%
Cc1c(O)ccc(C(=O)CN2CCN(Cc3ccccc3)CC2)c1O | -56.5* | . | -4.1% | 27.9% | -0.5% | 4.2%
COc1ccccc1OCc1ccc(C(=O)N2CCN3CCCC3C2)cc1 (configuration not stated) | -1.7 | -105.1%* | -2.0% | 10.9% | -1.6% | 3.4%
Cc1ccc(S(=O)(=O)N/N=C/c2cc(Br)c(C)o2)cc1 | -0.2 | -95.4%* | 10.2% | 12.7% | 3.4% | 7.1%
CN1CCCC(CN(C)C(=O)c2cnn(-c3nccc(-c4ccccc4C(F)(F)F)n3)c2C2CC2)C1 (configuration not stated) | . | . | -3.3% | . | . | .
